This is an account of results in PubChem BioAssay AID485344 (National Center for Advancing Translational Sciences (NCATS), 2010).

One may read the inhibition as the drop in the measured response relative to a control, in per cent.

Among all 340,000 compounds or so, about 6,900 (2%) were called active. This is one part of a sample in which actives are shown more often than they occur. Unmarked numbers belong to inactive results. No stated cut-off is given here; in the data, active means inhibition above about 30%; inactive means below that, where a call was filed.

Chain of D(2) dopamine receptor (Homo sapiens) (P14416 whole entry, looked up): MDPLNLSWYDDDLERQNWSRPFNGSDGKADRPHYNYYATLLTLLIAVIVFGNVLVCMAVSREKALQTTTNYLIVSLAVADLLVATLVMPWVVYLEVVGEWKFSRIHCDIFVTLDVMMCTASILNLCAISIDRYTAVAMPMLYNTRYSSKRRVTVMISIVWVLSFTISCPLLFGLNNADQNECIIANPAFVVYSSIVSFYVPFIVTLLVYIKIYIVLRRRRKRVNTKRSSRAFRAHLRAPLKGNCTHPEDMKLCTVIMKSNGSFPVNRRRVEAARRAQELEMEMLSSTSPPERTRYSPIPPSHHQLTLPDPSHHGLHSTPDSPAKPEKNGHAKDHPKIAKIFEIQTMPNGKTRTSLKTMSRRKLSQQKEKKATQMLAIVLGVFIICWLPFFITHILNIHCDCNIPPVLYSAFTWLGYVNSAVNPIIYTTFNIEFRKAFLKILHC

The experiment deals with D(2) dopamine receptor (Homo sapiens) (UniProt P14416). Put plainly: HTS Assay for Allosteric Antagonists of the Human D2 Dopamine Receptor: Primary Screen for Antagonists. Further: 0% is about no effect. The following applies: HEK293 TREx D2 cells, calcium flux, dopamine EC80; at 10 µM; stronger effect = higher value. Summed up:
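Dopamine at EC80 is the agonist stimulus; test compounds precede it by 180 s. Calcium flux read kinetically in a force-coupled, inducible HEK293 T-REx D2 cell line.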
For the compound `COc1ccccc1OCC(O)CN1CCOCC1` (centres undefined), the inhibition is 3.41%.
In the case of `O=C(CN1CCCCC1)Nc1ccccc1C(=O)NC1CC1`, the inhibition was 7.71%.
The figure for `CCCCN(CC(=O)NC(C)(C)C)C(=O)C(=O)Nc1ccc2c(c1)OCCO2` is 64.1% (active); for `COc1ccccc1-c1sc2ccccc2c1-c1ccc(Br)nc1` it is 7.5%; for `CCOCCCNCc1ccc(OCc2ccc(F)cc2)c(OC)c1` it is 2.04%.
For `C#CCOCCOCCOCCNc1nc(N2CCN(C(=O)CCCCCCCCCCNC(=O)Cn3cc(CCCCCN)nn3)CC2)nc(N2CCN(C(=O)CCCCCCCCCCNC(=O)[C@H](CO)n3cc(CCCSC)nn3)CC2)n1`, the inhibition was 1.73%.
The figure for `O=C(/C=C/c1cccc([N+](=O)[O-])c1)OCC(=O)N1CCOCC1` is 13.9%.
The same measure for `N/C(=N\OC(=O)c1ccc2c(c1)OCO2)c1ccc(Br)cc1`: 46.1% (active); for `OCCC1CN(Cc2cnc(-c3ccccc3)s2)CCN1CCc1ccccc1` (centres undefined): -6.7%; for `COc1ccc(Cl)cc1NC(=O)COc1ccc2c(c1)OCO2`: 7.9%.
As for `CC(C)(C)C(=O)OCc1nc(-c2ccc(O)c(O)c2)cs1`, the inhibition was 93.7% (active).
The figure for `CNS(=O)(=O)c1ccc(C(=O)NCC(=O)NCCc2ccc3c(c2)OCCO3)cc1` is -17.4%.
The same measure for `CCCn1nnnc1NCc1ccc(OC)cc1`: -21.1%; for `O=C(c1ccncc1)N1CCN(S(=O)(=O)c2cccc([N+](=O)[O-])c2)CC1`: 4.87%.
Take `COc1ccc(CN2CC(C(=O)NC3CCCCC3)CC2=O)cc1` (centres undefined): the inhibition is 9.38%.
The figure for `COc1cc(OC)c2ccc(=O)oc2c1C(CCN1CCN(c2ccccc2)CC1)c1ccc2c(c1)OCO2` (centres undefined) is 94% (active).
The figure for `CCOC(=O)c1cc(-c2ccccc2C)n(Cc2cc(C)no2)n1` is 9.49%; for `C#CCOCCOCCOCCNc1nc(N2CCN(C(=O)CCCCCCCCCCNC(=O)[C@H](CCCCN)n3cc(C)nn3)CC2)nc(N2CCN(C(=O)CCCCCCCCCCNC(=O)[C@H](CO)n3cc(CCCSC)nn3)CC2)n1` it is -18.3%.
With `CCC(=O)Nc1ccc2c(c1)nc(CCN1CCN(c3ccccn3)CC1)n2C`, the inhibition was 57% (active).
The figure for `Cc1ccc(S(=O)(=O)N2[C@@H](c3ccccc3F)C(C(=O)O)=CC[C@H]2c2ccc(Cl)cc2)cc1` is 16%; for `O=C(c1c(F)cccc1F)N1CCN(S(=O)(=O)c2ccc3c(c2)OCCO3)CC1` it is 8.79%; for `NS(=O)(=O)c1ccc(NC(=O)COC(=O)c2cc3ccccc3oc2=O)cc1` it is -18.7%.
The same measure for `CC1(C)CC(=O)C=C(c2cccc3c2Oc2ccccc2S3)C1`: 2.71%.
The figure for `CCOC(=O)CNC(=O)CSc1nnc(COc2ccc(Cl)cc2)n1CC` is 32.9% (active); for `O=C(NCCC1CCCCN1S(=O)(=O)c1ccc(Cl)cc1)C(=O)NCc1ccco1` (centres undefined) it is -13.3%.
For the compound `COc1ccccc1CNC(=O)c1ccc(CS(=O)(=O)c2ccccc2)o1`, the inhibition was 22.7%.
The same measure for `O=C(OCc1cc(=O)n2ccsc2n1)C1(c2ccc(Cl)cc2)CC1`: 29.3%.
The same measure for `CCCn1cc(SCC(N)=O)c2ccccc21`: 31.1% (active); for `CC(C)CCN1CCN(C/C=C/c2ccco2)CC1CCO` (centres undefined): -9.65%.
The figure for `CCOC(=O)C1=C(COC(=O)[C@H](C)NS(=O)(=O)c2ccccc2F)NC(=O)NC1C` (some centres undefined) is 11%; for `CCN(C(=O)COC(=O)Cc1c(F)cccc1Cl)c1c(N)n(Cc2ccccc2)c(=O)[nH]c1=O` it is 4.82%.
Turning to `O=C(COc1ccccc1Cl)N1N=C(c2cccs2)CC1c1ccco1` (centres undefined), the inhibition was 5.49%.
The figure for `Cc1nc2ccccc2c(=O)n1NC(=O)c1ccc(Cl)c([N+](=O)[O-])c1` is 11.3%; for `Cc1ccc(S(=O)(=O)N2[C@@H](c3cccc(Cl)c3)C(C(=O)O)=CC[C@H]2c2ccc(Cl)c(Cl)c2)cc1` it is -1.92%; for `CCN(CC)c1ccc(NC(=O)CN2CCN(c3ccccn3)CC2)cc1` it is 5.78%.
The same measure for `O=c1c2ccccc2ccc2ccc(P(=O)(O)O)cc12`: 1.32%.
The figure for `CC(Oc1ccc(Br)cc1)C(=O)NC1CCCCCC1` (centres undefined) is -1.39%; for `COc1ccc(S(=O)(=O)N2CCN(CC(=O)NCC3(N4CCOCC4)CCCCC3)CC2)cc1` it is -1.88%; for `COc1ccc(OCCCC(=O)Nc2cccc(S(=O)(=O)N3CCCCCC3)c2)cc1` it is -0.774%.
With `COc1ccccc1N1CCN(C(=O)C2Cc3ccccc3CN2C(=O)c2ccco2)CC1` (centres undefined), the inhibition was -23.2%.
The same measure for `CC(Sc1nnc(-c2cccs2)n1C1CC1)C(=O)NCC1CCCO1` (centres undefined): 13.5%; for `O=C(CCNS(=O)(=O)c1ccccc1C(F)(F)F)Nc1ccncc1`: -6.21%; for `Cc1sc2nc(CSCC(=O)NC3CCCCC3)[nH]c(=O)c2c1C`: 7.49%.
For the compound `CC(OC(=O)c1ccccc1NCCO)C(=O)Nc1ccnn1C(C)C` (centres undefined), the inhibition is -18.3%.
The figure for `COc1ccccc1CC(=O)Nc1ccc(S(=O)(=O)N2CCCC2)cc1` is 39.2% (active); for `Cc1c(C)c2c(OCC(=O)NCCCO)cc3c(c2oc1=O)CCC(C)(C)O3` it is -0.698%; for `C[C@H](NC(=O)c1ccccc1Cl)C(=O)OCC(=O)N1CCN(c2ccccc2)CC1` it is 8.27%.
For `O=C(CSc1nnc(N2CCOCC2)n1-c1cccc(F)c1)N1CCN(c2ccccn2)CC1`, the inhibition was 4.3%.
The same measure for `CCOC(=O)COc1cc(O)c2c(=O)cc(-c3ccccc3)oc2c1`: 3.55%; for `CCN1CCN(c2nc(Nc3cccc(F)c3)nc(N)c2[N+](=O)[O-])CC1`: 73.4% (active); for `O=C(Cc1ccc(S(=O)(=O)N2CCOCC2)s1)N1CCN(c2ccc(C(F)(F)F)cc2[N+](=O)[O-])CC1`: -7.45%.
The same measure for `COc1ccccc1C(=O)Nc1ccc(C)c(S(=O)(=O)N2CCCCC2)c1`: 9.57%; for `Cc1ccsc1C(=O)NC1CCCCC1C` (centres undefined): -11.1%; for `COc1ccccc1CNC(=O)C1CCN(c2nc3ccccc3o2)CC1`: 9.79%.
The same measure for `O=C(N[C@@H](Cc1ccccc1)C(=O)OCc1ccccc1)c1nc[nH]c1C(=O)N[C@@H](Cc1ccccc1)C(=O)OCc1ccccc1`: 13.9%; for `COc1ccc(CN2C3CCCC2CC(NC(=O)c2cccc(F)c2)C3)cc1` (centres undefined): 80.1% (active).
As for `CCc1nnc(NC(=O)C2CCN(C(=O)c3ccccc3C)CC2)s1`, the inhibition was 14.3%.
Take `CC(C)OP(=O)(OC(C)C)C(Nc1ccccc1)c1cccc([N+](=O)[O-])c1` (centres undefined): the inhibition is 4.68%.
The figure for `CCCCSc1[nH]c(=O)c(C(=O)OCC)cc1C#N` is 30.2% (active); for `Cc1ccc(-c2c[n+](CC(=O)Nc3ccccc3)c3n2CCC3)cc1` it is 7.8%.
`Clc1nc(NC2CCCC2)nc(N2CCOCC2)n1`: the inhibition is -9.32%.
The same measure for `CCOC(=O)CNc1nc(Cl)nc(Nc2ccccc2)n1`: 6.97%; for `Cc1nnc(SC(C)C(=O)Nc2ccc(S(=O)(=O)NC3CCCCC3)cc2)s1` (centres undefined): 61.3% (active); for `CN(C)CCOC1c2ccccc2-c2ccccc21`: -3.38%.
For `Cc1ccc2nc(Nc3ccccc3)cc(C)c2c1`, the inhibition was -16.8%.
The same measure for `CC1CCC(CN2CCN=C2N(C)C)CC1` (centres undefined): 11.2%.
The same measure for `CCOC(=O)Cn1c(CN(Cc2ccccc2)Cc2ccccc2)nc2c1c(=O)[nH]c(=O)n2C`: -7.46%; for `O=C(C1CCC1)N1CCN(c2ccccc2)CC1`: 1.73%.
In the case of `COc1ccc(CNC(=O)COC(=O)c2c(C)nn(-c3ccccc3)c2C)cc1OC`, the inhibition is 5.14%.
The figure for `COc1ccc(F)cc1C(=O)COC(=O)c1n[nH]c(=O)c2ccccc12` is -10.9%; for `OC(CNCCc1ccc(Cl)cc1Cl)COc1ccccc1` (centres undefined) it is -28.1%.
Turning to `NC(=O)NC(=O)C(OC(=O)CCNS(=O)(=O)c1ccccc1)c1ccccc1` (centres undefined), the inhibition was 12.6%.
The same measure for `Cc1ccc(C)c(C(=O)COC(=O)Cn2[nH]c(=O)c3ccccc3c2=O)c1`: -1.59%.
The figure for `O=C(NNC(=S)NCc1ccco1)C(c1ccccc1)c1ccccc1` is -2.47%; for `Cc1cc(NC(=O)c2cnn3cccnc23)n(-c2ccccc2)n1` it is 5.9%; for `CCOc1ccc(NC(=O)CN(C)C(=O)CCSc2ccc(F)cc2)cc1OCC` it is -8.24%.
The same measure for `O=C1c2ccccc2S(=O)(=O)N1CC(O)Cn1c2ccccc2c2ccccc21` (centres undefined): 26.9%; for `Fc1ccccc1Cn1cnc(NC(=S)NCCc2ccccc2)n1`: 40.1% (active).
For `CCn1cc(C(=O)N2CCN(Cc3ccc4c(c3)OCO4)CC2)c2cc(OC)c(OC)cc2c1=O`, the inhibition is 32.8% (active).
For `CCOc1ccc(S(=O)(=O)N2CCC(c3ccccc3)CC2)cc1C(=O)O`, the inhibition is -17.4%.
Take `CCOC(=O)N1CCC(Nc2c(NCCN3CCN(c4cccc(Cl)c4)CC3)c(=O)c2=O)CC1`: the inhibition is -2.93%.
As to `O=C(NCCC1CCCCN1S(=O)(=O)c1cccs1)C(=O)Nc1ccc(F)cc1F` (centres undefined), the inhibition was 7.7%.
The same measure for `CCc1nnc(NC(=O)CSc2nnc(Cc3ccccc3)n2-c2ccc(OC)cc2)s1`: 0.9%.
The figure for `O=C(COC(=O)c1ccc2ncsc2c1)Nc1ccc(Cl)cc1` is 18.7%.
The figure for `CCOC(=O)c1c(C)[nH]c(C2=NNC(=NC(C)COC)SC2)c1C` (centres undefined) is 36% (active).
`CSCc1ccc(C(=O)Nc2cc(C)cc(C)c2)cc1`: the inhibition is 30.3% (active).
The same measure for `CCOc1ccccc1-c1nc(CN2CCC(C(=O)N3CCOCC3)CC2)c(C)o1`: -1.66%; for `O=C(c1cc2sccc2n1Cc1ccc(F)cc1)N1CCc2ccccc21`: -20.3%.
The same measure for `O=C(Nc1ccc(F)cc1)N1CCN(c2ccc(F)cc2)CC1`: -1.72%; for `CC(C)(C)OC(=O)NCCCCCNC(=O)c1nc[nH]c1C(=O)NCc1ccccc1`: 7.02%; for `Cc1sc2nc(CSCC(=O)Nc3c(Cl)cccc3Cl)[nH]c(=O)c2c1C`: 43.2% (active).
Consider `COc1ccc(Cc2nnc(NC(=O)c3cc(OC)c(OC)c(OC)c3)s2)cc1OC`, for which the inhibition was 34.9% (active).
For `c1ccc(COc2nsnc2N2CCOCC2)cc1`, the inhibition was -11.6%.
For the compound `CCOC(=O)N1CCN(S(=O)(=O)c2ccc3c(c2)C(C)C(=O)N3)CC1` (centres undefined), the inhibition was -7.55%.
